Data published in PubChem BioAssay (NCATS).
Results filed as inconclusive are left out. The source made the active and inactive calls. The call rests on the fitted dose curve; in most records, active means well fitted curve in the direction sought with a large enough effect; inconclusive means small, poorly fitted or top-dose-only effect, or another doubt; inactive means no such curve, though single readings can be large; an effect the other way counts as inactive or inconclusive.

Experiments:
[1] = molecular target: Cytochrome P450 2D6 (Homo sapiens) (UniProt P10635); test: qHTS Assay for Inhibitors and Substrates of Cytochrome P450 2D6 (AID 891); further: nearly all actives have a fitted effect of over 60% in size; further: potency means the concentration at half of the fitted maximal effect
Procedure, shortened: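 Luminescent read-out of luciferin formed by 5 nM human CYP2D6 demethylating 30 uM Luciferin-ME EGE (Km level) over 60 min at room temperature after NADPH regeneration addition. Data normalized to full inhibition by 1.43 uM quinidine.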

[2] = S16 Schwann cell viability assay (CellTiter-Glo assay) (AID 624031);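 further: native untransfected S16 rat Schwann cells; cellular ATP luminescence as a viability measure; nearly all actives have a fitted effect of over 70% in size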
Procedure, shortened: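 Rat S16 Schwann cells without reporter constructs received compound or DMSO for 24 h at 37 °C under 5% CO2. Cellular ATP was then quantified by CellTiter-Glo luminescence, with vehicle wells defined as 0% activity and cell-free wells as reference.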

AA1029 = test: qHTS profiling for inhibitors of Plasmodium falciparum proliferation (AID 504749); further: nearly all actives have a fitted effect of over 60% in size; details: P. falciparum in erythrocytes, SYBR Green DNA, 72 h; series mostly up to 28.7 µM
Procedure, shortened: (§1)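 SYBR Green fluorescence (ex 485 nm, em 535 nm) reports parasite DNA after 72 h compound exposure of infected red cells at 0.3% parasitemia, 2.5% hematocrit; signal normalized to 0.29 uM artemisinin and vehicle wells.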

ATS189 = test: as above; details: P. falciparum in erythrocytes, SYBR Green DNA, 72 h; series mostly up to 28.7 µM
Procedure, shortened: as §1

CP191 = test: as above; details: P. falciparum in erythrocytes, SYBR Green DNA, 72 h; series mostly up to 28.7 µM
Procedure, shortened: as §1

CP194 = test: as above; details: P. falciparum in erythrocytes, SYBR Green DNA, 72 h; series mostly up to 28.7 µM
Procedure, shortened: as §1

CP217 = test: as above; details: P. falciparum in erythrocytes, SYBR Green DNA, 72 h; series mostly up to 28.7 µM
Procedure, shortened: as §1

CP237 = test: as above; details: P. falciparum in erythrocytes, SYBR Green DNA, 72 h; series mostly up to 28.7 µM
Procedure, shortened: as §1

CP250 = test: as above; details: P. falciparum in erythrocytes, SYBR Green DNA, 72 h; series mostly up to 12.8 µM
Procedure, shortened: as §1

CP268 = test: as above; details: P. falciparum in erythrocytes, SYBR Green DNA, 72 h; series mostly up to 28.7 µM
Procedure, shortened: as §1

CP291 = test: as above; details: P. falciparum in erythrocytes, SYBR Green DNA, 72 h; series mostly up to 28.7 µM
Procedure, shortened: as §1

CP325 = test: as above; details: P. falciparum in erythrocytes, SYBR Green DNA, 72 h; series mostly up to 28.7 µM
Procedure, shortened: as §1

Dd2 = test: as above; details: P. falciparum in erythrocytes, SYBR Green DNA, 72 h; series mostly up to 28.7 µM
Procedure, shortened: as §1

JCK = test: as above; details: P. falciparum in erythrocytes, SYBR Green DNA, 72 h; series mostly up to 28.7 µM
Procedure, shortened: as §1

N140 = test: as above; details: P. falciparum in erythrocytes, SYBR Green DNA, 72 h; series mostly up to 28.7 µM
Procedure, shortened: as §1

P93_24 = test: as above; details: P. falciparum in erythrocytes, SYBR Green DNA, 72 h; series mostly up to 28.7 µM
Procedure, shortened: as §1

PC15 = test: as above; details: P. falciparum in erythrocytes, SYBR Green DNA, 72 h; series mostly up to 28.7 µM
Procedure, shortened: as §1

PC49 = test: as above; details: P. falciparum in erythrocytes, SYBR Green DNA, 72 h; series mostly up to 28.7 µM
Procedure, shortened: as §1

TAB109 = test: as above; details: P. falciparum in erythrocytes, SYBR Green DNA, 72 h; series mostly up to 12.8 µM
Procedure, shortened: as §1

CP297 = test: as above; details: P. falciparum in erythrocytes, SYBR Green DNA, 72 h; series mostly up to 28.7 µM
Procedure, shortened: as §1

Measured: Potency

Chain of Cytochrome P450 2D6 (Homo sapiens) (P10635 whole entry, looked up): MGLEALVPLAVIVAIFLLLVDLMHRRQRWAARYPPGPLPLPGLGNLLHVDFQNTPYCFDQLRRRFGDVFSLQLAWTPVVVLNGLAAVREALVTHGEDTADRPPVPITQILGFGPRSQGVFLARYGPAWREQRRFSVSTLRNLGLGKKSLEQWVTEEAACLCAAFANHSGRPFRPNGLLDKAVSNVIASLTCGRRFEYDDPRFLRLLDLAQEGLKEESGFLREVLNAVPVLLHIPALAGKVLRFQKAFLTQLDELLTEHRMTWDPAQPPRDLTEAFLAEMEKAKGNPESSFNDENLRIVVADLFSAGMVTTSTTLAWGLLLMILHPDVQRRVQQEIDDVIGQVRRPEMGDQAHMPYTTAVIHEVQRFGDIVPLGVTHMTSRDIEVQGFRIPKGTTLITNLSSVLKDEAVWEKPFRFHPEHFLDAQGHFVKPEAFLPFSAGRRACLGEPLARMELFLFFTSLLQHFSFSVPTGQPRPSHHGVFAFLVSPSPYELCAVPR

O=C(c1ccncc1)N1CCC2(CC1)CN(Cc1ccccc1)C2
active: [1] 6.31 µM

CCNC[C@H](O)c1cccc(O)c1
inactive: [2] | AA1029 | ATS189 | CP191 | CP194 | CP217 | CP237 | CP250 | CP268 | CP291 | CP325 | Dd2 | JCK | N140 | P93_24 | PC15 | PC49 | TAB109

CC1=C2[C@@H]3OC(=O)[C@@H](C)[C@@H]3CC[C@]2(C)C=CC1=O
inactive: [2] | CP194 | CP237 | CP268 | CP291 | CP297 | CP325 | Dd2 | JCK | PC15 | PC49

CS(=N)(=O)CC[C@@H](N)C(=O)O (stereo partly specified)
inactive: [1]

COc1ccc2c(c1OC)C(=O)O[C@H]2[C@H]1c2cc3c(cc2CCN1C)OCO3
inactive: [1]

CC[C@@H]1[C@@H]2C[C@H]3[C@H]4N(C)c5ccccc5[C@@]45C[C@@H]([C@@H]2[C@@H]5O)N3[C@H]1O
active: [1] 3.98 µM
inactive: [2] | AA1029 | ATS189 | CP191 | CP194 | CP217 | CP250 | CP268 | CP291 | CP297 | CP325 | Dd2 | JCK | N140 | TAB109

CC[C@@]1(c2ccc(N)cc2)CCC(=O)NC1=O
inactive: [2] | AA1029 | ATS189 | CP191 | CP194 | CP217 | CP237 | CP250 | CP268 | CP291 | CP297 | CP325 | Dd2 | JCK | N140 | P93_24 | PC15 | PC49 | TAB109

N#Cc1ccc(CN2CC[C@@]3(CCCN(C(=O)Oc4ccccc4)C3)C2)cc1
active: [1] 3.16 µM

C[C@H]1CN(C2CCC(C#N)(c3ccc(F)cc3)CC2)CC[C@@]1(C(=O)O)c1ccccc1 (stereo partly specified)
inactive: [2] | AA1029 | ATS189 | CP191 | CP194 | CP217 | CP237 | CP250 | CP268 | CP291 | CP297 | CP325 | Dd2 | JCK | N140 | P93_24 | PC15 | PC49 | TAB109

CC(C)NC(=O)N1CC[C@@]2(CCCNC2)C1
inactive: [1]

CNC[C@H](O)c1ccc(O)cc1
inactive: [1] | [2] | AA1029 | ATS189 | CP191 | CP194 | CP217 | CP237 | CP250 | CP268 | CP291 | CP297 | CP325 | Dd2 | JCK | N140 | P93_24 | PC15 | PC49 | TAB109

CC(=O)O[C@H]1CC[C@@]2(C)C(=CC[C@@H]3[C@H]2CC[C@]2(C)C(=O)CC[C@H]32)C1
inactive: [2] | AA1029 | ATS189 | CP191 | CP194 | CP217 | CP237 | CP250 | CP268 | CP291 | CP297 | CP325 | Dd2 | JCK | N140 | P93_24 | PC15 | PC49 | TAB109

C[N+]1(C)[C@@H]2CC[C@H]1CC(OC(=O)[C@@H](CO)c1ccccc1)C2 (stereo partly specified)
inactive: [2] | AA1029 | ATS189 | CP191 | CP194 | CP217 | CP237 | CP250 | CP268 | CP291 | CP297 | CP325 | Dd2 | JCK | N140 | P93_24 | PC15 | PC49 | TAB109

C[C@H](NC(C)(C)C)C(=O)c1cccc(Cl)c1
inactive: [2] | AA1029 | ATS189 | CP191 | CP194 | CP217 | CP250 | CP268 | CP291 | CP297 | CP325 | JCK | N140 | P93_24 | PC15 | PC49 | TAB109

CN(C)C(=O)Oc1cc(OC(=O)N(C)C)cc([C@@H](O)CNC(C)(C)C)c1
inactive: [2] | AA1029 | ATS189 | CP191 | CP194 | CP217 | CP237 | CP250 | CP268 | CP291 | CP297 | CP325 | Dd2 | JCK | N140 | P93_24 | PC15 | PC49 | TAB109
active: [1] 7.94 µM

CN1CCc2cc3c(cc2[C@@H]1[C@@H]1OC(=O)c2c1ccc1c2OCO1)OCO3
inactive: [1]

C[C@@]12CC[C@H]3[C@@H](CC[C@@H]4C[C@H]5S[C@H]5C[C@]43C)[C@H]1CC[C@H]2O
inactive: [2] | AA1029 | ATS189 | CP191 | CP194 | CP217 | CP237 | CP250 | CP268 | CP291 | CP297 | CP325 | Dd2 | JCK | N140 | P93_24 | PC15 | PC49 | TAB109

C[C@@]12CCC(=O)C=C1C=C[C@H]1[C@H]3CC[C@](O)(CCC(=O)O)[C@]3(C)CC[C@@H]12
inactive: [2] | AA1029 | ATS189 | CP191 | CP194 | CP217 | CP237 | CP250 | CP268 | CP291 | CP297 | CP325 | Dd2 | JCK | N140 | PC15 | PC49 | TAB109
